# Compound activity (PubChem BioAssay)
# SMN2 splice up – increases expression of the SMN2 splice variant; AID 1458; Potency, µM (top dose mostly 46.1 µM), without a hit: at the highest dose activity change, positive = activation, most hits filed as activators; actives 2.8% (n = 210,000); HEK293 SMN2-luciferase splicing reporter, luminescence, 30-36 h; also: % of control where 0% means no effect; nearly all actives have a fitted effect of over 55% in size
#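 qHTS luciferase splicing reporter: luminescence rises when SMN2 exon 7 is included in transfected HEK293 cells. Compound exposure lasted 30-36 h at 37C, with 4.5 mM final sodium butyrate as control, followed by a ONE-Glo read.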
# FLuc modulator – counter-screen for miR-21 project: firefly luciferase inhibitors or activators; P08659; purified FLuc, Km substrates, luminescence inhibition; Potency, µM (series often up to 57.5 µM), for the others: top-dose activity change, negative = inhibition, actives largely listed as inhibitors; actives 6.9% (n = 360,000);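 also: plate controls were vehicle for no effect and reference inhibitor for full effect; nearly all actives have a fitted effect of over 55% in size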
# Target sequence (P08659 whole entry, looked up): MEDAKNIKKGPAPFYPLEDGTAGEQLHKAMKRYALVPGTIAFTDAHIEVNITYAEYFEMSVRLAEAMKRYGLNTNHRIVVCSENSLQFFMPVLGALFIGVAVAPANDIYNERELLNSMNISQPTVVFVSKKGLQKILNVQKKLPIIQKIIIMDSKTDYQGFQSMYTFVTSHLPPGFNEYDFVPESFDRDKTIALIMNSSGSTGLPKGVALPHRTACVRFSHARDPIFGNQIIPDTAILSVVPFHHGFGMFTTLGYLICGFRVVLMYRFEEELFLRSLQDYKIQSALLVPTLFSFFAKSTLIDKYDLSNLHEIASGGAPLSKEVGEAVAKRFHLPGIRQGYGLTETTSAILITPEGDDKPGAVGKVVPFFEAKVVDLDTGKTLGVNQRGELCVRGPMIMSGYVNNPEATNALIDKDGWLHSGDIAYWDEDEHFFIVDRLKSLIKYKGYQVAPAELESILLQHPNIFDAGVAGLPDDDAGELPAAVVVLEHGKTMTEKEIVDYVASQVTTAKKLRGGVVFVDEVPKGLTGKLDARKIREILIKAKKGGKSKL
#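 Biochemical qHTS of compounds, final roughly 60 µM downward over six points, against 10 nM purified firefly luciferase using Km concentrations of substrates (10 uM D-luciferin, 10 uM ATP) in Tris acetate pH 7.5 buffer; luminescence output.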
# ELG1 genotoxic – genotoxicity induction in ELG1-luciferase HEK293T cells | Potency, µM (doses to about 46 µM), inactives show top-dose activity change, positive = activation, hits mostly activators | AID 504466 | actives 1.3% (n = 330,000) | HEK293T ELG1-luciferase reporter, luminescence, 16 h; also: % of control where 0% means no effect; nearly all actives have a fitted effect of over 60% in size
#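 Reporter readout depends on ELG1 protein level, which increases with genetic stress. After 16 hr compound exposure at 37 °C, luciferase activity was quantified using ONE-Glo.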
# NPC1 prom act – activators of NPC1 promoter. Potency, µM (series often up to 9.22 µM), for the others: top-dose activation, usual class: activators. actives 2.4% (n = 320,000). Huh7 NPC1 promoter luciferase reporter, 24 h; also: % of control where 0% means no effect; nearly all actives have a fitted effect of over 60% in size
#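 Cells: Huh7 expressing luciferase under the NPC1 promoter, 1500/well. Seeded 2 h, compound added, incubated 24 h at 37 °C. Luciferase reagent, 10 min ambient, then luminescence.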
# ELG1 repair inh – inhibitors of ELG1-dependent DNA repair in HEK293T cells; HEK293T ELG1-luciferase reporter, luminescence, 16 h; DNA damage induced by 5-fluorouridine; Potency, µM (doses to about 46.1 µM), without a hit: at the highest dose activity change, negative = inhibition, usual class: inhibitors; actives 2.3% (n = 330,000); AID 504467; also: % is scaled to controls: 0 for no effect and ±100 for the full control effect; nearly all actives have a fitted effect of over 55% in size
#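 5-Fluorouridine DNA damage + compound/DMSO, 2,000 cells/well, 16 h, 37 °C/5% CO2. ONE-Glo, 30 min RT, luminescence. Readout = decrease in reporter signal.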
# Rab9 prom act – activates the Rab9 promoter; Huh7 Rab9 promoter-luciferase reporter, luminescence, 24 h; Potency, µM (highest dose often 9.22 µM), for inactives: at the top dose activation, negative = inhibition, usual class: activators; actives 2.8% (n = 320,000); also: % of control where 0% means no effect; nearly all actives have a fitted effect of over 60% in size
#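 Measured in stably transfected Huh7 cells bearing a Rab9 promoter–luciferase construct: 24 h compound treatment at 37 °C, followed by luminescence detection.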
# Numbers without * were called inactive; ? = inconclusive; . = no result given. Shown are actives, neighbours in structure and some others; about 9.2% of the full set was active somewhere. Calls follow the shape of the dose curve; as a rule, active = well fitted curve in the direction sought with a large enough effect; inconclusive = small, poorly fitted or top-dose-only effect, or another doubt; inactive = no such curve, though single readings can be large; an effect the other way counts as inactive or inconclusive. Potency is read from the fitted curve at half-maximal effect.
SMILES,SMN2 splice up,FLuc modulator,ELG1 genotoxic,NPC1 prom act,ELG1 repair inh,Rab9 prom act
O=C1C(Cl)=C(N2CCCCCC2)C(=O)N1c1ccc(Cl)cc1,.,?,4%,-1%,10%,-3%
CCc1nc2ccc(C(=O)NCc3ccccc3)cc2nc1CC,-19%,2%,-14%,2%,?,0%
COc1cccc(-c2cc(C(=O)N3CCOCC3)no2)c1,.,8.5µM*,?,1.3µM*,?,1.4µM*
O=C(O/N=C1\CCS(=O)(=O)c2sccc21)C1CC1,10%,-9%,-1%,-6%,7%,-4%
COCC(=O)Nc1c(C(=O)Nc2ccc3c(c2)OCCO3)oc2ccccc12,7.9µM*,.,3%,1.4µM*,?,1.1µM*
COc1cccc(-c2csc(N3CCC(C(N)=O)CC3)n2)c1,.,17µM*,.,.,.,.
C/C(CC(=O)Nc1ccc(N(C)C)cc1)=N\NC(=O)c1ccccc1O,.,12µM*,-1%,5%,?,10%
O=C(/C=C/c1ccc(Cl)cc1)NCc1ccco1,24%,13µM*,12%,6%,?,21%
CCOC(=O)c1cc2c(nc1N)CC(C)(C)OC2,-2%,?,15%,0%,?,11%
CCOC(=O)C1=C(C)N=C2c3ccccc3C(=O)C2C1c1ccc(Cl)cc1 (configuration not stated),-4%,0%,-5%,-4%,21µM*,-6%
O=C(CCc1nnc(C2CCCCC2)o1)N1CCN(Cc2ccccc2)CC1,.,0%,-2%,-3%,-6%,0%
O=C(Nc1c(C(=O)N2CCOCC2)cnn1-c1ccccc1)c1cccc(F)c1,.,-1%,4%,-3%,15%,4%
CC(=O)Nc1cccc(C(=O)/C=C/c2ccco2)c1,2%,19µM*,7%,?,?,21%
CC(=O)c1ccc(NC(=O)c2ccc(C)c(Br)c2)cc1,11µM*,6µM*,?,2.5µM*,?,0.79µM*
Cc1nn(CC2CC2)c(=O)n1-c1ccc(F)cc1,5%,-1%,2%,-6%,12%,1%
COc1ccc(/C=C/C2=NNC(=O)CC2)cc1,16µM*,?,?,27%,?,2.8µM*
CCn1c(C)cc(/C=C2/SC(=O)N(CC(=O)N3CCCC3)C2=O)c1C,.,21µM*,-9%,8%,?,11%
Cc1ccc(O)c(/C=N/NC(=O)CN2CCCC2)c1,.,0%,?,-2%,-6%,1%
O=[N+]([O-])c1ccc(Cl)c(S(=O)(=O)Nc2cccc(S(=O)(=O)NC3=NCCC3)c2)c1,.,.,2%,.,6%,.
Cc1occc(=O)c1OCc1ccc(Cl)cc1Cl,.,0%,-1%,0%,0%,-1%
Cc1ccc(S(=O)(=O)N2CCCN(C(=O)OC(C)(C)C)CC2)cc1,.,1%,-7%,1%,0%,-1%
COc1ccccc1C(=O)NNC(=O)c1ccccc1,.,9.5µM*,8.2µM*,2.5µM*,?,?
Cc1[nH]n(C(N)=S)c(=O)c1N=Nc1ccc([N+](=O)[O-])cc1Cl,.,9.5µM*,1%,?,0%,30%
COc1ccc([N+](=O)[O-])cc1NS(=O)(=O)Cc1ccccc1,.,1%,-3%,-4%,-4%,-4%
Cc1ccc2c(=O)cc(C(=O)Nc3c(C)cccc3C)oc2c1,-29%,1%,.,.,.,.
Cc1cc(C(=O)N/N=C/c2ccc([N+](=O)[O-])o2)c(C)o1,.,5%,-13%,-4%,?,-3%
